Screening data deposited in PubChem BioAssay by Broad Institute.
The list is not random: actives were taken first. Their share in the collection is about 7.8%.
MITF inhib: inhibitors of MITF; TRPM1 promoter luciferase, luminescence, 24 h; hit rate 0.28% among 37,000; inhibition, % (concentration not given with the values); in the data active = inhibition above about 85%; inconclusive = no clear call, values can overlap the other calls; inactive = below about 68%;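 note: human melanocyte line stably carrying TRPM1 promoter luciferase reporter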
NOMO-1 viab: STK33 inhibitor candidate reducing NOMO-1 cell viability; AID 2330; hit rate 7.5% among 37,000; NOMO-1 AML viability, CellTiter-Glo luminescence, 72 h; inhibition, % (no concentration beside the values); in the data active = inhibition above about 80%; inconclusive = no clear call, values can overlap the other calls
Hedgehog inh: Sonic Hedgehog pathway inhibition | Shh-LIGHT2 Gli-luciferase reporter, 30 h | inhibition, % (concentration not given with the values) | hit rate 2.1% among 22,000;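 active = mean inhibition across valid replicates above about 65%, limit read from the data; inconclusive = mean under the limit, yet half or more replicates past it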;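 note: pathway switched on by Shh-conditioned medium diluted 1 in 25 in low serum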
Large screens that a line does not name were inactive.

C[C@@H]1CN([C@@H](C)CO)C(=O)c2cc(NS(=O)(=O)c3ccccc3)ccc2O[C@@H]1CN(C)Cc1ccc(Cl)c(Cl)c1	NOMO-1 viab 103
Cc1nc(SCC(=O)Nc2c(C)cccc2C)n[nH]1	none (no result: Hedgehog inh)
N#CC(C#N)=C(Nc1ccccc1Cl)SCc1cccc(F)c1	MITF inhib 89, NOMO-1 viab 87, Hedgehog inh 112
COc1cccc2c1C(=O)c1c(O)c3c(c(O)c1C2=O)C[C@@](O)(C(=O)CO)C[C@@H]3O[C@H]1C[C@H](N)[C@H](O)[C@H](C)O1	NOMO-1 viab 99, Hedgehog inh 90
CCc1nnc(NC(=O)CSc2nc(-c3ccccc3)cc(C(F)(F)F)c2C#N)s1	none
CCN(CC(=O)Nc1cccc([N+](=O)[O-])c1)S(=O)(=O)c1ccc(C)cc1	none (no result: Hedgehog inh)
COc1cc(C[C@H]2C(=O)OC[C@@H]2Cc2ccc(OC)c(OC)c2)ccc1O	none (no result: MITF inhib, NOMO-1 viab)
C=CCN1C(=O)C2(C(C#N)=C(N)Oc3c2c(=O)oc2ccccc32)c2ccccc21 (stereo unspecified)	none
O=C(CCN1C(=O)C2C3C=CC(C3)C2C1=O)Oc1cccc2cccnc12 (stereo unspecified)	NOMO-1 viab 113.3 (no result: Hedgehog inh)
COc1ccc(C(=O)N2c3ccccc3CCc3ccccc32)cc1	NOMO-1 viab 104
Cc1ccc(S(=O)(=O)N(C)C[C@@H]2Oc3c(NC(=O)Nc4ccc(C(F)(F)F)cc4)cccc3C(=O)N([C@@H](C)CO)C[C@H]2C)cc1	none
O=C(c1ccccc1)c1ccc(-c2ccccc2)cc1	NOMO-1 viab 91.3
CC(O)c1nc2ccccc2n1CCOc1ccc(Br)cc1 (stereo unspecified)	none (no result: Hedgehog inh)
C[C@@H]1CN([C@H](C)CO)C(=O)c2cc(NC(=O)Nc3ccc(C(F)(F)F)cc3)ccc2O[C@@H]1CN(C)CC1CC1	none
Cc1ccc2c(c1)c(-c1ccccc1)c(-c1ccccc1)n2CC(O)CN1CCN(CCO)CC1 (stereo unspecified)	NOMO-1 viab 90 (no result: Hedgehog inh)
C[C@@H]1CCCCO[C@@H](CN(C)Cc2ccc(Cl)c(Cl)c2)[C@@H](C)CN([C@H](C)CO)C(=O)c2cc(NS(=O)(=O)c3ccc(F)cc3)ccc2O1	NOMO-1 viab 99
Cc1[nH]c2ccccc2c1C(c1c(C)[nH]c2ccccc12)C(C)C	NOMO-1 viab 115
C[C@@H]1CN([C@H](C)CO)C(=O)Cc2cc(NS(C)(=O)=O)ccc2O[C@@H]1CN(C)Cc1ccc(C(F)(F)F)cc1	none
O=C1c2ccccc2C(=O)N1CSc1nc2ccccc2s1	none
C[C@@H]1CN([C@H](C)CO)C(=O)Cc2cc(NS(=O)(=O)c3ccc(Cl)cc3)ccc2O[C@@H]1CN(C)Cc1ccc(-c2ccccc2)cc1	NOMO-1 viab 122
C[C@H](CO)N1C[C@H](C)[C@H](CN(C)Cc2ccc(C(F)(F)F)cc2)Oc2ccc(NS(C)(=O)=O)cc2CC1=O	none
CC(=O)Nc1ccc(C(=O)CSc2nc(C)cc(=O)[nH]2)cc1	none
COc1ccc2c(c1)O[C@@H]1COc3cc4c(cc3[C@]1(O)C2=O)OCO4	none
CCNS(=O)(=O)c1cc(-c2nnc(Nc3ccc(F)cc3)c3ccccc23)ccc1C	NOMO-1 viab inconclusive
O=C(CCCCCN1C(=O)c2cccc3cccc(c23)C1=O)NO	NOMO-1 viab 97, Hedgehog inh 91
Cc1ccc(S(=O)(=O)NCC(=O)N2CCC(C)CC2)cc1	none (no result: Hedgehog inh)
Cc1coc(C)c1C(=O)CC1(O)C(=O)N(CCc2ccccc2)c2ccc(Cl)cc21 (stereo unspecified)	NOMO-1 viab 88.0 (no result: Hedgehog inh)
Cc1ccc(S(=O)(=O)Nc2ccc3c(c2)C(=O)N([C@@H](C)CO)C[C@@H](C)[C@H](CN(C)Cc2ccc(Oc4ccccc4)cc2)O3)cc1	none
CCOC(=O)CSc1nc2ccc(I)cc2c(=O)n1-c1ccccc1OC	none (no result: Hedgehog inh)
CCC(=O)NC(c1ccccc1OC)c1c(O)ccc2ccccc12 (stereo unspecified)	none (no result: Hedgehog inh)
Cc1ccccc1-c1cc(C(=O)NCCCn2ccnc2)c2cc(Cl)ccc2n1	none (no result: Hedgehog inh)
C[C@@H]1CN([C@H](C)CO)C(=O)Cc2cc(NC(=O)Nc3cccc4ccccc34)ccc2O[C@@H]1CN(C)Cc1ccc2c(c1)OCO2	NOMO-1 viab 116
